The values below come from PubChem BioAssay (EPA / NIEHS).

The target of test [1] is Bile acid receptor (Homo sapiens) (UniProt Q96RI1). Nature of the test: ATG_IR1_CIS: Attagene CIS-FACTORIAL HepG2 Assay for human Nuclear Receptor Subfamily 1 Group H Member 4 (NR1H4), IR1 submotif (AID 2282946). Conditions: IR1 reporter transcription, actives raise or lower the signal. In outline: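 Readout: reporter transcript levels by RT-PCR with fluorescent capillary electrophoresis, from HepG2 cells transiently transfected with multiplexed cis-regulated reporters and dosed 24 h. Gain- or loss-of-signal fitted versus DMSO negative control.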

Test [2] is described as follows: ATG_GRE_CIS: Attagene CIS-FACTORIAL HepG2 Assay for human Glucocorticoid Response Elements (GRE) (AID 2282947). Conditions: HepG2 GRE cis-reporter, Attagene multiplex mRNA; actives raise or lower the signal. The procedure, abridged: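 Cells (HepG2) bearing transfected cis-promoter reporter transcription units were treated with chemical for 24 hours. Reporter mRNA was measured via RT-PCR with capillary electrophoresis, and activity was fitted in both directions relative to DMSO.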

Test [3] is described as follows: ATG_ISRE_CIS: Attagene CIS-FACTORIAL HepG2 Assay for human Interferon Regulatory Factor 1 (IRF1) binding to an Interferon-Stimulated Response Element (ISRE) (AID 2282948). The note with it: HepG2 ISRE cis-reporter (Attagene), mRNA transcription readout; actives raise or lower the signal. In outline:
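Multiplexed mRNA reporter readout in human liver HepG2 cells: cis-element-driven reporters transfected, compound added for 24 h, transcripts amplified, fluorescently labelled and sized by capillary electrophoresis; curve fitting bidirectional against DMSO.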

Test [4] is described as follows: ATG_M_32_CIS: Attagene CIS-FACTORIAL HepG2 Assay for M32 Transcription Factor (Internal Marker) (AID 2282949).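 Further: background control marker of the multiplexed CIS panel rather than a real target.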 Conditions: HepG2 Attagene cis-factorial M32 reporter, mRNA; actives raise or lower the signal. The procedure, abridged: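 HepG2 transfectants (cis-regulated reporter transcription units) dosed 24 h. Reporter mRNA by RT-PCR plus CE, analysed as gain or loss relative to DMSO.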

Test [5] is described as follows: ATG_M_06_CIS: Attagene CIS-FACTORIAL HepG2 Assay for M06 Transcription Factor (Internal Marker) (AID 2282950). The note with it: HepG2 Attagene CIS-FACTORIAL M06 internal marker reporter; actives raise or lower the signal. The procedure, abridged:
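Read-out is fluorescence of labelled reporter cDNA fragments resolved by capillary electrophoresis after RT-PCR. Cells: HepG2 carrying transfected cis-promoter reporter units, treated 24 h. Gain or loss of signal fitted relative to DMSO.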

The target of test [6] is Hepatocyte nuclear factor 6 (Homo sapiens) (UniProt Q9UBC0). Nature of the test: ATG_HNF6_CIS: Attagene CIS-FACTORIAL HepG2 Assay for human Hepatocyte Nuclear Factor 6 (HNF6) (AID 2282952). Conditions: HepG2 Attagene cis-factorial HNF6 reporter transcription; actives raise or lower the signal. In outline: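 Using cis-element reporters in HepG2 liver cells, the assay tracks endogenous factor-driven transcription 24 h post-dosing. Signal comes from 6-FAM-labelled, HpaI-digested RT-PCR fragments, with gain or loss scored against DMSO.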

Test [7] addresses Heat shock factor protein 1 (Homo sapiens) (UniProt Q00613). Nature of the test: ATG_HSE_CIS: Attagene CIS-FACTORIAL HepG2 Assay for human Heat Shock Transcription Factor 1 (HSE) (AID 2282953). Conditions: HepG2 HSE cis-reporter, Attagene RNA transcription; actives raise or lower the signal. In outline:
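HepG2, transient MRTU transfection, cis-promoter reporters (endogenous TF activity). 24 h compound. RNA → oligo(dT) RT → PCR → 6-FAM primer extension → HpaI cut → CE. Bidirectional fit vs DMSO.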

The nature of test [8]: ATG_MRE_CIS: Attagene CIS-FACTORIAL HepG2 Assay for human Metal Responsive Element (MRE) (AID 2282954). Conditions: HepG2 MRE cis-reporter transcription, Attagene multiplex; actives raise or lower the signal. In outline:
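Cells were transfected with cis-promoter reporter transcription units, then dosed for 24 h. RNA was reverse-transcribed, amplified, fluorescently labelled and resolved by capillary electrophoresis, and activity was fitted in both directions relative to DMSO.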

Test [9] can be described thus: ATG_PBREM_CIS: Attagene CIS-FACTORIAL HepG2 Assay for human Phenobarbital-responsive Enhancer Module (PBREM) (AID 2282955). Conditions: HepG2 PBREM cis-reporter, Attagene multiplexed transcription; actives raise or lower the signal. In outline: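 Transfected liver-derived HepG2 cells exposed 24 h; PBREM reporter transcript quantified via RT-PCR and capillary electrophoresis, with activity in either direction referenced to DMSO.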

A short description of test [10]: ATG_PXRE_CIS: Attagene CIS-FACTORIAL HepG2 Assay for human Pregnane X Receptor Element (PXRE) (AID 2282957). Conditions: HepG2 Attagene CIS-FACTORIAL PXRE reporter, mRNA; actives raise or lower the signal. In outline: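 Using HepG2 transfected with multiple reporter transcription units, endogenous factor-driven transcription was scored as reporter mRNA after 24 h exposure.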

Test [11] in a line: ATG_PPRE_CIS: Attagene CIS-FACTORIAL HepG2 Assay for human Peroxisome Proliferator-activated Response Element (PPRE) (AID 2282958). The note with it: HepG2 PPRE cis-element reporter, Attagene transcription factor profiling; actives raise or lower the signal. The procedure, abridged:
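Measured endpoint: PPRE-controlled reporter mRNA, detected by RT-PCR and capillary electrophoresis fluorescence, from transiently transfected HepG2 cells 24 h after dosing. Curves fitted in both directions using DMSO baseline.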

Test [12] in a line: ATG_RORE_CIS: Attagene CIS-FACTORIAL HepG2 Assay for human RAR-related Orphan Receptor Element (RORE) (AID 2282959). Conditions: HepG2 Attagene cis-factorial RORE reporter, mRNA; actives raise or lower the signal. The procedure, abridged:
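Transiently transfected HepG2 reporter cells were treated 24 h. Reporter transcripts were detected by RT-PCR and capillary electrophoresis, with bidirectional fitting against DMSO.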

Test [13] is described as follows: ATG_Sox_CIS: Attagene CIS-FACTORIAL HepG2 Assay for human SRY-box transcription factor (SOX) (AID 2282960). The note with it: HepG2 Attagene cis-factorial SOX reporter, mRNA; actives raise or lower the signal. The procedure, abridged:
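Gain- or loss-of-signal endpoint, fitted bidirectionally with DMSO as negative control. Based on reporter mRNA from transfected HepG2 cells harvested 24 h post-treatment and quantified via RT-PCR and capillary electrophoresis.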

The target of test [14] is Transcription factor Sp1 (Homo sapiens) (UniProt P08047). In words: ATG_Sp1_CIS: Attagene CIS-FACTORIAL HepG2 Assay for human Specificity Protein 1 (Sp1) (AID 2282961). Conditions: HepG2 Sp1 cis-reporter transcription, actives raise or lower the signal. In outline: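 Endpoint reflects endogenous Sp1 transcriptional activity, not an exogenous fusion protein: HepG2 cells with transfected cis-regulated reporters, 24 h dosing, RT-PCR/capillary electrophoresis mRNA read-out, DMSO-normalised bidirectional fit.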

A short description of test [15]: ATG_SREBP_CIS: Attagene CIS-FACTORIAL HepG2 Assay for human Sterol Regulatory Element Binding (SREBP) (AID 2282962). Conditions: HepG2 Attagene cis-factorial SREBP reporter, mRNA; actives raise or lower the signal. In outline:
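Endogenous factor activity is measured in HepG2 through multiplexed reporter units under cis-element control. Following a 24 h incubation, reporter transcripts are reverse-transcribed, PCR-amplified and sized by capillary electrophoresis; activity is fitted in both directions relative to DMSO.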

The target of test [16] is Signal transducer and activator of transcription 3 (Homo sapiens) (UniProt P40763). Nature of the test: ATG_STAT3_CIS: Attagene CIS-FACTORIAL HepG2 Assay for human Signal Transducer and Activator of Transcription 3 (STAT3) (AID 2282963). Conditions: HepG2, Attagene cis-factorial STAT3 reporter transcription; actives raise or lower the signal. The procedure, abridged:
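HepG2, MRTU-transfected, 24 h dosing. RNA → RT → PCR → FAM label → HpaI → CE. Bidirectional fit vs DMSO.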

Test [17] concerns the target Hypoxia-inducible factor 1-alpha (Homo sapiens) (UniProt Q16665). In words: ATG_HIF1a_CIS: Attagene CIS-FACTORIAL HepG2 Assay for human Hypoxia Inducible Factor 1 (HIF1A) (AID 2282951). The note with it: HepG2 Attagene cis-factorial HIF1a reporter transcription; actives raise or lower the signal. In outline: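 Dosed 24 h, transfected HepG2 cells yielded total RNA whose reporter transcripts were RT-PCR-amplified and sized by capillary electrophoresis using fluorescent labelling; DMSO defined baseline, with gain and loss of signal both fitted.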

Test [18] is described as follows: ATG_TA_CIS: Attagene CIS-FACTORIAL HepG2 Assay for human TA Basal Promoter (AID 2282964). Conditions: HepG2 Attagene CIS-factorial TA basal promoter reporter; actives raise or lower the signal. The procedure, abridged: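 Read-out: fluorescent reporter-transcript fragments resolved by capillary electrophoresis after RT-PCR and HpaI digestion. Source: HepG2 cells carrying transiently transfected multi-reporter cis constructs, treated 24 h. Endpoint fitted bidirectionally relative to DMSO.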

Test [19] deals with Paired box protein Pax-6 (Homo sapiens) (UniProt P26367). Nature of the test: ATG_Pax6_CIS: Attagene CIS-FACTORIAL HepG2 Assay for human Paired Box 6 (PAX6) (AID 2282956). Conditions: HepG2 CIS-FACTORIAL PAX6 reporter transcription, RNA readout; actives raise or lower the signal. In outline: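 Fluorescent RT-PCR products separated by capillary electrophoresis report PAX6-linked promoter mRNA in HepG2 cells 24 h post-dose. Curves fitted bidirectionally, DMSO as negative control.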

The nature of test [20]: ATG_TCF_b_cat_CIS: Attagene CIS-FACTORIAL HepG2 Assay for human T-Cell-Factor with beta-catenin (TCF/b-cat) (AID 2282965). Conditions: HepG2 TCF/beta-catenin cis-reporter transcription, actives raise or lower the signal. In outline:
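In this cis-format system, transfected HepG2 cells report endogenous transcription factor activity. Readout after 24 h exposure is reporter transcript abundance from RT-PCR and capillary electrophoresis, analysed for gain or loss of signal versus DMSO.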

Broadly, the AC50 is the concentration giving half of the maximal activity seen.

Active and inactive are the calls of the source. How the source made its calls: active means hit-call score of the fitted dose curve at least 0.9, where 1 is the maximum; inactive means score below 0.9.

Chain of Signal transducer and activator of transcription 3 (Homo sapiens) (P40763 whole entry, looked up): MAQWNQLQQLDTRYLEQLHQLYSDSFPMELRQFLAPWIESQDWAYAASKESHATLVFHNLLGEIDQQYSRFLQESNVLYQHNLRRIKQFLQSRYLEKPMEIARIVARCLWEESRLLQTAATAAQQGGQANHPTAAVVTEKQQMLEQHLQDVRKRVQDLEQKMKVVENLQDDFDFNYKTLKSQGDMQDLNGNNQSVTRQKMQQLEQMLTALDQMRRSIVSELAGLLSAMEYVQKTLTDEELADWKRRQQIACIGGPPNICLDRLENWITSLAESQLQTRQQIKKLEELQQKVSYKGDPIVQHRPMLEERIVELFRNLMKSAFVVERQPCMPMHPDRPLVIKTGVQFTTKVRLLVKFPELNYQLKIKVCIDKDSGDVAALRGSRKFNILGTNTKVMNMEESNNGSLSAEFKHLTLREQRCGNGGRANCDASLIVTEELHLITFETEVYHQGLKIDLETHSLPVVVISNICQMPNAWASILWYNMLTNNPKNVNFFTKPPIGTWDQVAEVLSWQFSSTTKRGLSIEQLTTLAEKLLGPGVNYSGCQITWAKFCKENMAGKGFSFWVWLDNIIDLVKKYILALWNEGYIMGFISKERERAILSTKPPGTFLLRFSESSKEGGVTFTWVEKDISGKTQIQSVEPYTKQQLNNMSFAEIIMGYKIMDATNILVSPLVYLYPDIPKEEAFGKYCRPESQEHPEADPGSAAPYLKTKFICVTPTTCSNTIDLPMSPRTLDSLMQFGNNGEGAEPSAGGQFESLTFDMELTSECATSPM
Chain of Transcription factor Sp1 (Homo sapiens) (P08047 whole entry, looked up, the tested form may be a part): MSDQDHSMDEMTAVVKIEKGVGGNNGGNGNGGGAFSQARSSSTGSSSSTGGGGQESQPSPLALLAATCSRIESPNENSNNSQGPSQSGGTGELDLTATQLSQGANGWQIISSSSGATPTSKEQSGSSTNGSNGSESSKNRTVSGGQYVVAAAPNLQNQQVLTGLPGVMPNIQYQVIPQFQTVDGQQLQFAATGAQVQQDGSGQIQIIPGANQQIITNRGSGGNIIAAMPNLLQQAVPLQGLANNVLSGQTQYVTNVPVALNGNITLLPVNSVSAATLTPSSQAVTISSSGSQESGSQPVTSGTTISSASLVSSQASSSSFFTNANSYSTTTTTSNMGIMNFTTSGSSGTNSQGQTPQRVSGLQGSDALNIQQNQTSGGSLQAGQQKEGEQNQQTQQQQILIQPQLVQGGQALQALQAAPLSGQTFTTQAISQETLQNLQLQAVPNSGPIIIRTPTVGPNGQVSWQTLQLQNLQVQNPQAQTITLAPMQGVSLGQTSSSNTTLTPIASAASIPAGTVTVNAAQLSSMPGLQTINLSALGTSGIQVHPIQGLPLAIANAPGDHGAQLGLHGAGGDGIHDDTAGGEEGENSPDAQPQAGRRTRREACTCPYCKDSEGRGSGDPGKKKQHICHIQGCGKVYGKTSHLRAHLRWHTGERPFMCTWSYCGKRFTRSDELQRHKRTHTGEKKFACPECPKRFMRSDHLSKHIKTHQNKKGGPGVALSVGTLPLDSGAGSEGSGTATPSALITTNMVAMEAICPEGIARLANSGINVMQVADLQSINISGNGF
Chain of Heat shock factor protein 1 (Homo sapiens) (Q00613 whole entry, looked up): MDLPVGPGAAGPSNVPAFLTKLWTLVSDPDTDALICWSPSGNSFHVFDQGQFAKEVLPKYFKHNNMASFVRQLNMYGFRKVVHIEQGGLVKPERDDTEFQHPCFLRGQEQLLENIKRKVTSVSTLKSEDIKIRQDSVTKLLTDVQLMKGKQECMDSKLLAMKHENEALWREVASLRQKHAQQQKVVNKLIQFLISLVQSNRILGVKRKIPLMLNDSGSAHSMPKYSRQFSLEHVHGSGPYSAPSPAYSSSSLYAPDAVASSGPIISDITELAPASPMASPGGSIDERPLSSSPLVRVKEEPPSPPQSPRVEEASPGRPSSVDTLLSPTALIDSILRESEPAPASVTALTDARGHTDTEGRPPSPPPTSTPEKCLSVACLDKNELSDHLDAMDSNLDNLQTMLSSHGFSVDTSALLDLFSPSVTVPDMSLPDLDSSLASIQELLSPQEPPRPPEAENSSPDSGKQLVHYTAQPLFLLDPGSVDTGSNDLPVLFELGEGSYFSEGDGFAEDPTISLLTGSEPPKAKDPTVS
Chain of Hepatocyte nuclear factor 6 (Homo sapiens) (Q9UBC0 whole entry, looked up, the tested form may be a part): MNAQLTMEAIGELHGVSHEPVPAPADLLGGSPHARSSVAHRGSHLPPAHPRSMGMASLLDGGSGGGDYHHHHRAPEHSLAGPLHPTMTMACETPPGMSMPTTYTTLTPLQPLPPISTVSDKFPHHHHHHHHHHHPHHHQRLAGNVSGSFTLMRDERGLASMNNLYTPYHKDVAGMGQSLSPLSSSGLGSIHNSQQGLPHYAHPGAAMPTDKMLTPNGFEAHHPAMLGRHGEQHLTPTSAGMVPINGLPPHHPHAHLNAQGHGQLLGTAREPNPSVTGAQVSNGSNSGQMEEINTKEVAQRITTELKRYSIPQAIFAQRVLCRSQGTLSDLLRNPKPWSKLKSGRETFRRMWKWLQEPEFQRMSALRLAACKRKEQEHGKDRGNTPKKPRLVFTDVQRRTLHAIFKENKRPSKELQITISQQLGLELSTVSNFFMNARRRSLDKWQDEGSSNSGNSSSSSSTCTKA
Chain of Bile acid receptor (Homo sapiens) (Q96RI1 whole entry, looked up): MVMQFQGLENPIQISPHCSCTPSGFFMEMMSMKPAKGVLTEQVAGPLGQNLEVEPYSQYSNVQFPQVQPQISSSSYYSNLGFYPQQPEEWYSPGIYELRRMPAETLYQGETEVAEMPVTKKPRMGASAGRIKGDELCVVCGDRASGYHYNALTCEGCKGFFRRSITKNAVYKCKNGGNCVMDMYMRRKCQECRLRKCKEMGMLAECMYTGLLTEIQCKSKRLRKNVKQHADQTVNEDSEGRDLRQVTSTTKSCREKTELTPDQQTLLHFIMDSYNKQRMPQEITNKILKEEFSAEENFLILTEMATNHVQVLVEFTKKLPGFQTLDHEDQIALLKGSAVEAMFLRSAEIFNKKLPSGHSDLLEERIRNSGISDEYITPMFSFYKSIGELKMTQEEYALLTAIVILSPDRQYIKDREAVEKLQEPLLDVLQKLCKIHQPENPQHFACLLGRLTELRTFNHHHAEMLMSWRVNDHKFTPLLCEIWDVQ
Chain of Hypoxia-inducible factor 1-alpha (Homo sapiens) (Q16665 whole entry, looked up): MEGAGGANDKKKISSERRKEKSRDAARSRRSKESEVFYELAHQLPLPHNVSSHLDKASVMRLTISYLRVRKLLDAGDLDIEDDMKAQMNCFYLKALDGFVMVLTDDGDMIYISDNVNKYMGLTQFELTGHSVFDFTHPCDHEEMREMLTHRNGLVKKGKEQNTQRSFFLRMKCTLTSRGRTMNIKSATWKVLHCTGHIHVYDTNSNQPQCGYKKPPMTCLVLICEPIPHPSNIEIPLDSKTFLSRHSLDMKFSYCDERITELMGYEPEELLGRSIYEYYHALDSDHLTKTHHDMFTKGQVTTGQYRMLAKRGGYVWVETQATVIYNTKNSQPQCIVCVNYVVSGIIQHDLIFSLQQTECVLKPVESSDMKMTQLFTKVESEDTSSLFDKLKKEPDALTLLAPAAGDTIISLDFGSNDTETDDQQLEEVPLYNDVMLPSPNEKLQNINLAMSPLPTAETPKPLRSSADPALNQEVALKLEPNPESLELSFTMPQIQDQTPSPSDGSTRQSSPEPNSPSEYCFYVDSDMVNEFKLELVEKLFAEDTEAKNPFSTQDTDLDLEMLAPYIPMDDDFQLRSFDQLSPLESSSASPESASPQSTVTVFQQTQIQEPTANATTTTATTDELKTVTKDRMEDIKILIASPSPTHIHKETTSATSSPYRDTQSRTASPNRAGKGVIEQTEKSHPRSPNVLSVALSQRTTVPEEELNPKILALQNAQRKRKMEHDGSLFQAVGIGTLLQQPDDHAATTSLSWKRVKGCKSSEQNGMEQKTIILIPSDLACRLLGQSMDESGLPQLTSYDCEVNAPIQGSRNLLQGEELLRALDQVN
Chain of Paired box protein Pax-6 (Homo sapiens) (P26367 whole entry, looked up): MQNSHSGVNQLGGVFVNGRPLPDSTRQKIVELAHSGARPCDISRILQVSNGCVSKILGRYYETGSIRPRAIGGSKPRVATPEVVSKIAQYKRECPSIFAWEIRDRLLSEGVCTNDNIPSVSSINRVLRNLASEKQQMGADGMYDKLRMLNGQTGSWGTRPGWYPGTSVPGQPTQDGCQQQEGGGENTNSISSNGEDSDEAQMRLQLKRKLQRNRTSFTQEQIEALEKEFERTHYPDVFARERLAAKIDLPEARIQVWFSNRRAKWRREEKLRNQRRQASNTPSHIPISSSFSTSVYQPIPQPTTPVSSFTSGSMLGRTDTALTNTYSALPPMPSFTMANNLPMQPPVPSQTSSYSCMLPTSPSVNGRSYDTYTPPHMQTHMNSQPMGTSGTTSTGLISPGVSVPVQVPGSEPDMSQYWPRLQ

Regarding `Clc1ccc(C(c2ccccc2Cl)C(Cl)Cl)cc1` (configuration not stated), the AC50 is 43.8 µM (active) in test [1]; 60.9 µM (active) in test [3]; 171 µM (active) in test [8]; 1.5 µM (active) in test [10]; 31.9 µM (active) in test [11]; 27.3 µM (active) in test [12]. The AC50 was 182 µM (active) in test [13], 52.7 µM (active) in test [14] and 161 µM (active) in [16]. Besides, the molecule was classed as inactive in test [2], in [4], in test [5], in test [6], in test [7] and in [9]. Further, the result in [15] was inactive.
For the molecule `CCc1ccc(O)c(OC)c1`, the result in test [1], in test [2], in [3], in [4], in test [5] and in test [17] was inactive. Also, the molecule was called inactive in [7], in test [8], in [10], in test [11], in test [12] and in test [14]. Moreover, the molecule was classed as inactive in test [15], in [16] and in [18].
For the molecule `C[C@H](CCC(=O)NCC(=O)O)[C@H]1CC[C@H]2[C@@H]3[C@H](O)C[C@@H]4C[C@H](O)CC[C@]4(C)[C@H]3C[C@H](O)[C@]12C`, the molecule was called inactive in test [1], in [2], in test [3], in [4], in [5] and in test [6]. Moreover, the molecule was classed as inactive in test [7], in test [8], in [19], in [10], in test [12] and in test [13]. The result in test [14], in test [15], in test [16], in test [18] and in [20] was inactive.
For `CC(C)(C)OC(=O)c1ccc(O)cc1`, the outcome in test [1], in test [2], in [3], in test [4], in [17] and in test [6] was inactive. For the same molecule, the outcome in test [9], in test [19], in test [10], in test [13], in test [14] and in test [15] was inactive. Besides, the molecule was classed as inactive in test [16], in test [18] and in test [20]. Further, the AC50 was 159 µM (active) in test [7], 100 µM (active) in [8], 87.7 µM (active) in test [11] and 72.5 µM (active) in [12].
